The experiment deals with HL-1. Kind of experiment: relative cell viability (CellTiter-Glo) vs DMSO control (% of DMSO control); higher = more viable cells. In short, it runs like this: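 Viability of HL-1 mouse atrial cardiomyocytes was assessed by CellTiter-Glo luminescence and normalised to vehicle-treated control cells. Cells were plated in 384-well plates at 1000 cells per well with compounds at 40, 200, 1000 or 5000 nM in 0.01% DMSO, and one day later were placed at 1% O2 for 48 h, then reoxygenated for 24 h, or kept in normoxia for the same duration.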
Background: ATP-based viability assays read luminescence as a measure of living cells.

The mark [1] stands for this setting: oxygen condition: hypoxia 48 h (1% O2) + reoxygenation 24 h, 40 nM.
Setting [2] is: oxygen condition: hypoxia 48 h (1% O2) + reoxygenation 24 h, 200 nM.
The mark [3] stands for this setting: oxygen condition: hypoxia 48 h (1% O2) + reoxygenation 24 h, 1000 nM.
Setting [4] is: oxygen condition: hypoxia 48 h (1% O2) + reoxygenation 24 h, 5000 nM.
Setting [5] is: oxygen condition: normoxia 72 h, 40 nM.
Where [6] appears, read: oxygen condition: normoxia 72 h, 200 nM.
Where [7] appears, read: oxygen condition: normoxia 72 h, 1000 nM.
The mark [8] stands for this setting: oxygen condition: normoxia 72 h, 5000 nM.

This is an account of results in the supplement of paper PMC8371130.

Counter-ions that a name gives are not always drawn.

In the case of `CN(C)c1nc(N(C)C)nc(N(C)C)n1` [Altretamine], the relative cell viability reads like this: under setting [1], 102; under setting [2], 109; under setting [3], 115; under setting [4], 109; under setting [5], 115; under setting [6], 103. This compound showed a relative cell viability under setting [7] of 108 and a relative cell viability under setting [8] of 122.
Regarding `Nc1cccc2c1CN(C1CCC(=O)NC1=O)C2=O` (stereo not drawn) [Lenalidomide], the relative cell viability runs as follows: under setting [1], 108; under setting [2], 110; under setting [3], 109; under setting [4], 111; under setting [5], 113; under setting [6], 117. For the same compound, the relative cell viability reads like this: under setting [7], 117; under setting [8], 114.
As to `N=C(N)NC(=O)c1nc(Cl)c(N)nc1N` [Amiloride hydrochloride dihydrate], the relative cell viability under setting [1] is 101; the relative cell viability under setting [2] was found to be 106; the relative cell viability under setting [3] turned out to be 107; the relative cell viability under setting [4] came out at 118; the relative cell viability under setting [5] came to 101; the relative cell viability under setting [6] worked out at 102. The compound further had a relative cell viability under setting [7] of 106 and a relative cell viability under setting [8] of 111.
Take `CCN1CCC[C@H]1CNC(=O)c1cc(S(N)(=O)=O)ccc1OC` [Levosulpiride]: the relative cell viability runs as follows: under setting [1], 98; under setting [2], 107; under setting [3], 105; under setting [4], 116; under setting [5], 107; under setting [6], 108. The relative cell viability reads like this: under setting [7], 108; under setting [8], 116.
Consider `CCC1(c2ccccc2)C(=O)NCNC1=O` [Primidone], for which the relative cell viability under setting [1] was 101; the relative cell viability under setting [2] turned out to be 105; the relative cell viability under setting [3] was 110; the relative cell viability under setting [4] was 95.7; the relative cell viability under setting [5] was 104; the relative cell viability under setting [6] turned out to be 103. For the same compound, the relative cell viability amounted to 98.6 under setting [7] and 106 under setting [8].
For the compound `O=c1[nH]c(=O)n([C@H]2C[C@H](O)[C@@H](CO)O2)cc1F` [Floxuridine], the relative cell viability amounted to 49.5 under setting [1]; 40.7 under setting [2]; 31.4 under setting [3]; 17.4 under setting [4]; 46.1 under setting [5]; 41.5 under setting [6]. Further, the relative cell viability by setting is: under setting [7], 28.6; under setting [8], 16.3.
Consider `CC(=O)OCC(=O)NCCCOc1cccc(CN2CCCCC2)c1` [Roxatidine acetate HCl], for which the relative cell viability under setting [1] was found to be 105; the relative cell viability under setting [2] was 104; the relative cell viability under setting [3] was found to be 99.8; the relative cell viability under setting [4] was found to be 114; the relative cell viability under setting [5] worked out at 110; the relative cell viability under setting [6] is 102. For the same compound, the relative cell viability is, setting by setting: under setting [7], 107; under setting [8], 108.
Regarding `Cc1ccccc1N1C(=O)c2cc(S(N)(=O)=O)c(Cl)cc2NC1C` (stereo not drawn) [Metolazone], the relative cell viability turned out to be 104 under setting [1]; 107 under setting [2]; 107 under setting [3]; 111 under setting [4]; 109 under setting [5]; 110 under setting [6]. Moreover, the relative cell viability under setting [7] turned out to be 112 and the relative cell viability under setting [8] is 116.
For `CC(C)c1c(C(=O)Nc2ccccc2)c(-c2ccccc2)c(-c2ccc(F)cc2)n1CC[C@@H](O)C[C@@H](O)CC(=O)O` [Atorvastatin calcium], the relative cell viability is, setting by setting: under setting [1], 107; under setting [2], 95.8; under setting [3], 102; under setting [4], 41.7; under setting [5], 96.4; under setting [6], 98.8. The relative cell viability was 81.6 under setting [7] and 19.9 under setting [8].
`CCC(CC)[C@H](NC(C)=O)[C@@H]1[C@H](O)[C@@H](C(=O)O)C[C@H]1NC(=N)N` [Peramivir Trihydrate]: the relative cell viability under setting [1] was 101; the relative cell viability under setting [2] amounted to 99.2; the relative cell viability under setting [3] was determined as 107; the relative cell viability under setting [4] stood at 111; the relative cell viability under setting [5] turned out to be 112; the relative cell viability under setting [6] turned out to be 109. The relative cell viability runs as follows: under setting [7], 103; under setting [8], 116.
For `CO[C@H]1O[C@@H]2O[C@@]3(C)CC[C@H]4[C@H](C)CC[C@@H]([C@H]1C)[C@@]24OO3` [Artemether], the relative cell viability under setting [1] was 104; the relative cell viability under setting [2] came out at 103; the relative cell viability under setting [3] turned out to be 100; the relative cell viability under setting [4] amounted to 60.3; the relative cell viability under setting [5] worked out at 103; the relative cell viability under setting [6] turned out to be 102. In addition, the relative cell viability under setting [7] turned out to be 98.3 and the relative cell viability under setting [8] turned out to be 93.2.
Consider `NC(=O)c1ncn([C@@H]2O[C@H](CO)[C@@H](O)[C@H]2O)n1` [Ribavirin], for which the relative cell viability is, setting by setting: under setting [1], 102; under setting [2], 96.2; under setting [3], 108; under setting [4], 101; under setting [5], 100; under setting [6], 104. Besides, the relative cell viability is, setting by setting: under setting [7], 109; under setting [8], 107.
On to `C#Cc1cccc(Nc2ncnc3cc(OCCOC)c(OCCOC)cc23)c1` [Erlotinib HCl], for which the relative cell viability is 114 under setting [1]; 107 under setting [2]; 105 under setting [3]; 124 under setting [4]; 112 under setting [5]; 123 under setting [6]. For the same compound, the relative cell viability reads like this: under setting [7], 112; under setting [8], 113.
With `COc1ccc([C@H]2CNC(=O)C2)cc1OC1CCCC1` [S-(+)-Rolipram], the relative cell viability runs as follows: under setting [1], 103; under setting [2], 92.3; under setting [3], 89.4; under setting [4], 90.4; under setting [5], 95.6; under setting [6], 101. Besides, the relative cell viability came to 98.7 under setting [7] and 103 under setting [8].
Regarding `CCCCCN(C)CCC(O)(P(=O)(O)O)P(=O)(O)O` [Ibandronate sodium], the relative cell viability amounted to 100 under setting [1]; 95.3 under setting [2]; 93.1 under setting [3]; 91 under setting [4]; 99.9 under setting [5]; 99.4 under setting [6]. Further, the relative cell viability is, setting by setting: under setting [7], 92.6; under setting [8], 84.4.
Take `CCOC(=O)C1=C(C)NC(C)=C(C(=O)OCC)C1c1ccccc1/C=C/C(=O)OC(C)(C)C` [Lacidipine]: the relative cell viability runs as follows: under setting [1], 109; under setting [2], 102; under setting [3], 100; under setting [4], 102; under setting [5], 106; under setting [6], 104. The relative cell viability was found to be 106 under setting [7] and 106 under setting [8].
